From PubChem
Only some compounds are listed: those with a hit (about 3.9% of all), similar ones and a draw of the others.
TGFb inhibitor – qHTS for Inhibitors of TGF-b; HepG2 CAGA-GFP TGF-b/SMAD3 reporter, GFP fluorescence, 18 h; TGF-beta stimulated, 500 pg/mL final; AID 588855, 2011; Potency, µM (titrated, usually from 46.1 µM), actives largely listed as inhibitors; 410,000 compounds, 1.2% hits; note: nearly all actives have a fitted effect of over 65% in size
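Smad-responsive CAGA-GFP expression was quantified in HEPG2 cells exposed to compounds and 500 pg/mL final TGF-beta for 18 h at 37 degrees C; unstimulated wells defined full inhibition.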
HepG2 viability – qHTS for Inhibitors of TGF-b: Cytotox Counterscreen; HepG2 CAGA-GFP viability, ATP luminescence, 18 h; Potency, µM (series often up to 46.1 µM), hits mostly cytotoxic; 410,000 compounds, 0.76% hits; AID 588856, 2011
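HepG2 CAGA-GFP cells (1000/well, DMEM with 1% FBS) received compound, then TGF-beta at 500 pg/mL final, and were incubated 18 hours at 37 degrees C. Viability was read by CellTiter-Glo luminescence. Media-only wells were set as complete cell-killing and DMSO as no toxicity.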
HT1080-NT tox – qHTS for induction of synthetic lethality in tumor cells producing 2HG: qHTS for the HT-1080-NT fibrosarcoma cell line; Potency, µM (doses to about 46.1 µM), usual class: cytotoxic; HT-1080-NT fibrosarcoma viability, CellTiter-Glo ATP luminescence, 48 h; 360,000 compounds, 1.6% hits;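 note: NT is the 2HG producing partner of a matched IDH1 knockdown line; nearly all actives have a fitted effect of over 55% in size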
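Compounds were tested in concentration-response format on HT-1080-NT cells for 48 hours at 37 degrees C. Cell viability came from CellTiter-Glo luminescence; curves were classified by r2, response magnitude and activity.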
ATXN viability – Viability Counterscreen for Primary qHTS for Inhibitors of ATXN expression. S2 cells (HEK-293 line with an ATXN2-luciferase reporter) viability, CellTiter-Fluor protease fluorescence, 24 h. Potency, µM (series often up to 56.7 µM), hits mostly cytotoxic. 400,000 compounds, 0.49% hits. AID 651635, 2014; note: nearly all actives have a fitted effect of over 40% in size
ATXN2 expr inh – Primary qHTS for Inhibitors of ATXN expression; HEK-293 ATXN2-luciferase reporter, luminescence, 24 h; AID 1745845, 2022; 360,000 compounds, 0.72% hits; Potency, µM (doses to about 57 µM), usual class: inhibitors; note: nearly all actives have a fitted effect of over 55% in size
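ATXN2-luciferase reporter cells (luciferase flanked by upstream and downstream ATXN2 gene portions) were treated 24 h at 37 °C with compounds at up to 57 uM. SteadyGlo luminescence gave expression; GF-AFC fluorescence gave viability.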
HT1080 IDH1KD tx – qHTS for induction of synthetic lethality in tumor cells producing 2HG: qHTS for the HT-1080-IDH1KD cell line | 360,000 compounds, 2% hits | AID 686971, 2013 | Potency, µM (doses to about 46.1 µM), actives largely listed as cytotoxic | HT-1080 IDH1 knockdown viability, ATP luminescence, 48 h
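IDH1KD HT-1080 cells, 750/well, RPMI + 5% FBS; compound pinned after 2 h settling; 48 h, 37 °C; CellTiter-Glo luminescence; % activity normalised to DMSO and no-cell wells; curves fitted, classed by r2 and efficacy.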
Numbers stand for hits; i = inactive; ? = inconclusive; nt = no result shown; ! = repeats disagree. Calls come from the whole dose curve; as a rule, active = well fitted curve in the direction sought with a large enough effect; inconclusive = small, poorly fitted or top-dose-only effect, or another doubt; inactive = no such curve, though single readings can be large; an effect the other way counts as inactive or inconclusive.

SMILES	TGFb inhibitor	HepG2 viability	HT1080-NT tox	ATXN viability	ATXN2 expr inh	HT1080 IDH1KD tx
CCN(CC)S(=O)(=O)c1ccc(NN=C(C#N)C#N)cc1	?	i	i	?	i	i
CCOC(=O)[C@]12Cc3cc(OC)ccc3[C@H]1N(C1CCCCC1)C(=O)c1cc(OC)ccc12	nt	nt	23.1µM	12.6µM	20µM	18.4µM
CCOC(=O)[C@]12Cc3cc(C)ccc3[C@H]1N(C1CCCCC1)C(=O)c1cc(OC)ccc12	nt	nt	2.91µM	4.47µM	5.01µM	3.26µM
COc1ccccc1NC(=O)Oc1cccc(OC(=O)c2ccccc2)c1	i	i	i	?	nt	i
CN1CCC(OC(=O)c2ccccc2)CC1	i	i	i	?	nt	i
O=S(=O)(c1ccc(F)c(F)c1F)N1CCN(c2ncnc3sccc23)CC1	?	i	i	i	i	i
O=C(NN=Cc1ccc(N(CCCl)CCCl)cc1Cl)c1cccnc1	5µM	i	i	?	?	i
Cc1ccc2[nH]c(C)c(CCNCc3ccco3)c2c1	i	i	i	i	nt	i
C=CCN1CC[C@]23CCCC[C@H]2[C@H]1Cc1ccc(O)cc13	nt	nt	nt	i	i	nt
CCCN(C(=O)c1cc2c(=O)oc3ccccc3c2s1)c1cccc(Cl)c1	?	i	nt	i	i	nt
CCn1nc(-c2cccs2)nc2c(=O)n(C)c(=O)nc1-2	?	0.35µM	3.3µM	i	i	2.6µM
CCN(CC)CCNC(=O)c1c(O)c2ccccc2n(Cc2ccccc2)c1=O	i	i	?	?	i	?
CCOC(=O)[C@]12Cc3cc(C)ccc3[C@H]1N(CCC(=O)OC)C(=O)c1cc(OC)ccc12	nt	nt	23.1µM	15.8µM	22.4µM	18.4µM
CCOC(=O)[C@]12Cc3cc(OC)ccc3[C@H]1N(Cc1ccccc1)C(=O)c1cc(F)c(F)cc12	?	i	i	i	i	i
Clc1ccc(CO[C@@H](Cn2ccnc2)c2ccc(Cl)cc2Cl)cc1	nt	nt	nt	i	nt	nt
COc1ccc(S(=O)(=O)N2Cc3ccccc3-n3nncc3C2)cc1	i	i	i	i	i	i
CCOC(=O)[C@]12Cc3c(cc(OC)c(OC)c3OC)[C@H]1N(C(C)C)C(=O)c1ccccc12	nt	nt	?	?	?	6.51µM
Nc1cc(Cl)c2nonc2c1[N+](=O)[O-]	?	11µM	7.3µM	?	?	12µM
C[C@@H]1O[C@@H](O[C@@H]2C=C3CCC4C(CC[C@]5(C)[C@@H](c6ccc(=O)oc6)CC[C@]45O)[C@@]3(C)CC2)[C@H](O)[C@H](O)[C@H]1O (some centres not stated)	i	i	0.0073µM	?	i	0.0092µM
Cc1cc(N(CCCl)CCCl)ccc1C=NNC(=O)c1cccnc1	i	i	i	i	1.8µM	i
CC(C)CC1C(=O)N2CCC[C@H]2[C@]2(O)O[C@](NC(=O)[C@@H]3C=C4c5cccc6[nH]c(Br)c(c56)C[C@H]4N(C)C3)(C(C)C)C(=O)N12 (some centres not stated)	?	i	nt	nt	nt	nt
CCCCC1(CCCC)C(=O)NC(=Nc2cccc(C)c2)NC1=O	?	i	?	i	?	18.4µM
COc1ccc(NC(=O)CCn2cnc3onc(-c4ccc(F)cc4)c3c2=O)cc1OC	?	i	nt	?	?	nt
CCOC(=O)C1C(=O)NC2(C)CC1c1cc(OC)ccc1O2 (configuration not stated)	i	i	i	i	i	i
O=C1NCN(c2ccccc2)C12CCN(C(CCc1ccccc1)c1nnnn1C1CCCCC1)CC2 (configuration not stated)	13µM	i	?	?	?	26µM
